CYP2C9 inhib: blockers of cytochrome P450 2C9 activity – biochemical, luminescence, ADME assay, primary screen; inhibition, % at 5 µM; CYP2C9 Supersomes, luciferin-H conversion; 96,000 compounds, 20% hits; P11712;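 active = blocking of liver enzyme CYP2C9 beyond about 50% at 5 µM, limit read from the data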
CYP2C9 act: human CYP2C9 activators, primary screen, biochemical, luminescence | Cytochrome P450 2C9 (Homo sapiens), P11712 | recombinant CYP2C9, luciferin-H conversion; hits give high values; factor 1 = untreated enzyme, 0 = blocked | activation factor at 5 µM | 96,000 compounds, 1.4% hits | AID 1024, 2008;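 active = activation factor of 2 or more for CYP2C9 at a 5 µM dose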;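 note: 0 = sulfaphenazole-blocked wells and 1 = vehicle-only wells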
sEH inh: soluble epoxide hydrolase inhibitors, primary screen, biochemical, human sEH; Bifunctional epoxide hydrolase 2 (Homo sapiens), P34913; recombinant human sEH enzymatic activity assay; inhibition, % at 2 µM; 91,000 compounds, 0.34% hits; in the data active = inhibition above about 80%
sEH activator: soluble epoxide hydrolase activators, primary screen, biochemical, human sEH; Bifunctional epoxide hydrolase 2 (Homo sapiens), P34913; purified human sEH enzymatic activity, activator screen; activation, % at 2 µM; 91,000 compounds, 0.04% hits; in the data active = activation above about 37%
CYP2C19 inhib: blockers of cytochrome P450 2C19 activity – biochemical, luminescence, ADME assay, primary screen; P33261; CYP2C19 Supersomes, luciferin-H EGE luminescence, 30 min; inhibition, % at 5 µM; 96,000 compounds, 21% hits;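 active = CYP2C19 inhibition above a set limit at 5 µM in the primary screen, cut at about 50% in these data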;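 note: plate controls were negative control wells for no effect and 2.5 mM tranylcypromine positive control for full effect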
Target sequence (P33261 whole entry, looked up): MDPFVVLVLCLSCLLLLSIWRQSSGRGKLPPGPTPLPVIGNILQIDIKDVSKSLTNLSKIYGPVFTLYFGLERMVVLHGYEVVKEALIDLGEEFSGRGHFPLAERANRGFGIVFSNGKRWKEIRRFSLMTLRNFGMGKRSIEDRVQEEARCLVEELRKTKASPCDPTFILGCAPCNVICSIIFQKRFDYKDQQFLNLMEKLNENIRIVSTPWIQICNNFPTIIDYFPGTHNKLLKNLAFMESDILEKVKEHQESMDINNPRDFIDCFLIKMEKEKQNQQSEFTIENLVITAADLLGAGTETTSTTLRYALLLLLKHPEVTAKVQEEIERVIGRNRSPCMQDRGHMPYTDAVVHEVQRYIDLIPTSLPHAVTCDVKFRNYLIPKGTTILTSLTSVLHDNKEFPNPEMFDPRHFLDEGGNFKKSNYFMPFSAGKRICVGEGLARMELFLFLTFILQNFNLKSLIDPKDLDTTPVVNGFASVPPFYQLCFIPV
CYP2C19 activ: human CYP2C19 activators, primary screen, biochemical, luminescence; Cytochrome P450 2C19 (Homo sapiens), P33261; recombinant CYP2C19, luciferin-H EGE luminescence; hits give high values; 0 = fully inhibited enzyme, 1 = untreated enzyme; activation factor at 5 µM; 96,000 tested, under 10 active; AID 1025, 2008;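 active = activation factor of at least 2 at 5 µM in the primary screen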;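 note: 0 = wells with 2.5 mM tranylcypromine and 1 = vehicle-only wells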
* = called active by the depositor; / = no result shown. A selection: hits, their analogues and other compounds. The true share with any hit is near 27%.

SMILES	CYP2C9 inhib	CYP2C9 act	sEH inh	sEH activator	CYP2C19 inhib	CYP2C19 activ
CCOC(=O)c1nnc(-c2cccs2)nc1Oc1ccccc1C(=O)OC	95*	0.1	-1	-2	83*	0.2
Cc1nc(N2CCN(C(=O)c3ccco3)CC2)c2c3c(sc2n1)CCCC3	/	/	-5	11	/	/
Cc1ccc(C(CC(=O)N2CCOCC2)c2ccco2)cc1 (centres undefined)	22	0.8	-5	5	84*	0.2
Nc1nc(SCc2nc3scc(-c4ccccc4)c3c(=O)[nH]2)n[nH]1	50*	0.5	2	-4	24	0.8
CCCCn1c(SCC(=O)Nc2cc(NC(=O)c3ccco3)ccc2C)nc2ccccc2c1=O	75*	0.3	14	-14	72*	0.3
O=C(NNC(=S)Nc1ccc(F)cc1)c1ccccc1OC(F)F	58*	0.4	-8	10	16	0.8
CCCn1nnnc1-c1cccc(Cl)c1	10	0.9	-13	14	39	0.6
O=C(OCc1ccc(Cl)cc1Cl)c1cccnc1Cl	-1	1	-2	4	74*	0.3
COC(=O)c1cccc(S(=O)(=O)N2CCC(C)CC2)c1	-16	1.2	0	6	55*	0.5
CCOC(=O)N1CCN(C(=O)CC(=O)Nc2ccc3nc4n(c(=O)c3c2)CCCCC4)CC1	69*	0.3	/	/	14	0.9
COc1ccc(-c2nc(N)n[nH]2)cc1	16	0.8	9	-7	16	0.8
O=C(COC(=O)c1ccc2c(c1)OCO2)NCc1ccc2c(c1)OCO2	-23	1.2	-5	3	40	0.6
O=C(OCc1ccccc1)C1=[N+]([O-])OC(C(=O)OCc2ccccc2)C1c1c[nH]c2ccccc12 (centres undefined)	96*	0	-7	10	84*	0.2
COC(=O)[C@H](Cc1ccccc1)NC(=O)NCc1ccccc1OC	33	0.7	7	-10	42	0.6
CCOC(=O)C1CCN(c2cc(=O)n(Cc3ccc(F)cc3)c(=O)[nH]2)CC1	26	0.7	/	/	-5	1.1
Cc1ccc(C)n1CCN1CCN(CC(=O)Nc2cc(C(F)(F)F)ccc2Cl)CC1	45	0.6	-1	1	16	0.8
COc1ccc(C(c2nnnn2CCc2ccccc2)N2CCN(C3CCCC3)CC2)cc1OC (centres undefined)	12	0.9	/	/	-8	1.1
O=C(O)c1ccc(CSCc2c(F)cccc2Cl)o1	-11	1.1	-5	4	-10	1.1
CC(C)(C)NC(=O)CN(C(=O)Cn1nnc(-c2ccccc2F)n1)c1cccc2c1CCCC2	88*	0.1	41	-40	57*	0.4
CC(C)NC(=O)CN1C(=O)NC(CCc2ccccc2)C1=O (centres undefined)	6	0.9	-13	14	12	0.9
Cc1c(C(=O)Nc2ccc3c(c2)OCO3)sc2nc(-c3ccccc3)cn12	41	0.6	-1	2	1	1
COC(=O)c1ccc(Cn2cnc3ccccc3c2=O)cc1	27	0.7	/	/	67*	0.3
CC(c1cccnc1)N(C(=O)Nc1ccccc1)C1CCCCC1 (centres undefined)	11	0.9	-10	9	11	0.9
Cc1ccc(N2CCN(/N=C/c3sccc3C)CC2)cc1	-179	2.8*	5	-2	50	0.5
CCOC(=O)C(/C=N/c1cc(C)nn1-c1ccccc1)=C(\C)O	70*	0.3	2	-2	59*	0.4
SMILES	CYP2C9 inhib	CYP2C9 act	sEH inh	sEH activator	CYP2C19 inhib	CYP2C19 activ
CC(C)C[C@H](N)c1nnc(S(=O)(=O)Cc2ccc(F)cc2)o1	6	0.9	/	/	17	0.8
CCOC(=O)Cc1c(C)nc2c(-c3cccc(Br)c3)c[nH]n2c1=O	74*	0.3	/	/	15	0.9
CS(=O)(=O)N(CCc1ccccc1)CC(=O)N1CCc2ccccc2C1	54*	0.5	-4	7	68*	0.3
CCOC(=O)c1nn(-c2ccccc2)c(C#N)c1NC(=O)c1nn(CC)cc1Br	72*	0.3	-12	16	25	0.8
CCCCN(CC)C(=O)c1cccc(Cl)c1	18	0.8	13	-10	71*	0.3
COc1cc(C2C(C(=O)OC(C)C)=C(C)Nc3[nH]c(=O)[nH]c(=O)c32)ccc1O (centres undefined)	50	0.5	-3	4	82*	0.2
COC(=O)CC/C(C)=N\Nc1ccc([N+](=O)[O-])cc1[N+](=O)[O-]	10	0.9	5	-4	8	0.9
CCCCn1c(NC(C)=O)c(C#N)c2nc3ccccc3nc21	14	0.9	-7	5	11	0.9
Cc1nc(NC(C)C)c2cnn(CCc3ccccc3)c2n1	42	0.6	-16	18	77*	0.2
O=C(NCCCN=C1NS(=O)(=O)c2ccccc21)c1ccco1	/	/	11	-6	/	/
CCCOc1ccccc1C1NC(=O)NC(C)=C1C(=O)OCCOCC (centres undefined)	21	0.8	-7	7	24	0.8
CCCC(=O)c1c(NC)cc(C)oc1=O	-10	1.1	-15	16	6	0.9
CC1(C)CC(=O)C2=C(C1)OC1=C(C(=O)CC(C)(C)C1)C2c1ccc(O)cc1O	-147	2.5*	2	-3	20	0.8
CCOC(=O)C1=C(Cn2cnc3ccccc32)NC(=O)NC1c1cc(C)ccc1C (centres undefined)	30	0.7	1	-2	46	0.5
O=c1[nH]c2cc3c(cc2cc1CN(Cc1ccccc1)Cc1nnnn1Cc1ccco1)OCCO3	4	1	10	-12	2	1
COc1cc(OC)cc(C(C(=O)NC2CCCCC2)N(C(=O)c2ccno2)c2ccccc2)c1 (centres undefined)	/	/	-14	18	/	/
COc1cc(OC)cc(OCC(O)Cn2ccnc2)c1 (centres undefined)	91*	0.1	/	/	98*	0
COc1ccc(NC(=O)CCn2nc(C)cc2C)cc1	-43	1.4	/	/	68*	0.3
O=C(c1noc2c1CCc1ccccc1-2)N1CCOCC1	-216	3.2*	-8	10	12	0.9
CC1CCCC(C)N1C(=O)CSc1nnc(C2CCCCC2)o1 (centres undefined)	12	0.9	/	/	59*	0.4
COc1ccc2nc(C)c(C(=O)OCCN(C)C)cc2c1	1	1	/	/	-8	1.1
